Results on 51 compounds are retold here after ChEMBL document CHEMBL3988442, “University of Dundee, Small-Polar-MMV Screening Library” (2021).

Hit rate of the full screen: of about 38,000 compounds, about 1,200 (3.2%) showed an effect of 50% or more. The median lay at about -58%. Shown is part of a subset that was picked to be rich in strong results.

This experiment deals with Plasmodium falciparum. In words: Calibr Malaria Delayed Death Assay SOP. Particulars: concentration 4.99e-06 (unit not given; other assays of the set use mol/L). The class given is functional, organism-based. Set-up: scale not given: in the data most compounds retested in dose-response had high values.
Take `Cc1nc(C)c(C)c(N2CCC3(CCN(C)C3)C2)n1` (stereo unspecified): the “Percent Effect” value is on record as 18.67%.

`Cl.Clc1ccc(-c2ccc(C3CNCCO3)nc2)cc1` (stereo unspecified): the “Percent Effect” value stood at 85.23%.

With `CC(NCCCN1CCCC1=O)c1ccc(F)cc1N(C)C` (stereo unspecified), the “Percent Effect” value is -66.62%.

For the compound `CC(c1cccc(O)c1)N(C)S(=O)(=O)c1cccnc1` (stereo unspecified), the “Percent Effect” value is 70.34%.

For the compound `O=C(CSc1ccccn1)N1CCC(OCc2cccnc2)CC1`, the “Percent Effect” value is recorded as -154%.

Take `Cc1noc(C(C)NC(=O)[C@@H](C)NC(=O)OC(C)(C)C)n1` (stereo partly specified): the “Percent Effect” value is -163.7%.

Take `O=C(C[C@@H]1COC[C@H]2CN(Cc3cccnc3)C[C@@H]12)NCC1CC1.O=C(O)C(F)(F)F.O=C(O)C(F)(F)F`: the “Percent Effect” value was -77.98%.

For the compound `CC(C)c1nn(C)c(Cl)c1CNCCn1cccn1`, the “Percent Effect” value was 8.083%.

Turning to `CC(C)CC(NC(=O)c1ccn(C)c(=O)c1)c1cccs1` (stereo unspecified), the “Percent Effect” value is reported as -80.8%.

In the case of `COc1ccc(NC(=O)c2nc(C)sc2C)cn1`, the “Percent Effect” value is on record as -37.98%.

Regarding `c1ccc(Cn2cc(CNc3ncnc4c3CCNCC4)cn2)cc1`, the “Percent Effect” value was -75.72%.

On to `CC(C)c1nc(C2CCCN(c3nccc(C(F)(F)F)n3)C2)no1` (stereo unspecified), for which the “Percent Effect” value is recorded as -82.41%.

For `Cc1ccc(CN2CCN(CC(=O)Nc3ccc4nsnc4c3)CC2)o1`, the “Percent Effect” value is reported as -102.5%.

`NCCc1nc(N(Cc2nccs2)C2CC2)c2ccccc2n1`: the “Percent Effect” value was determined as -61.5%.

For `Cc1nc(N2CCCC(N3CCCC3)C2)c2cnn(C)c2n1` (stereo unspecified), the “Percent Effect” value is -29.13%.

With `FC1(F)CCN(Cc2cccnc2)CC12CCN(c1cnccn1)C2.O=C(O)C(F)(F)F.O=C(O)C(F)(F)F.O=C(O)C(F)(F)F` (stereo unspecified), the “Percent Effect” value was -45.54%.

In the case of `Cc1ccc(-c2cc(C(=O)NCCCc3csc(N)n3)[nH]n2)s1`, the “Percent Effect” value worked out at 65.08%.

Turning to `COc1nn(C)cc1-c1nnc(SCc2cccnc2)n1C`, the “Percent Effect” value amounted to -46.9%.

As for `CCN(Cc1ccncc1)C(=O)CCn1c(C)cc2ccccc21`, the “Percent Effect” value amounted to 55.24%.

Consider `CC(=O)N1CCC2(CC1)CC(NC(=O)N(C)C)c1cc(C)ccc12` (stereo unspecified), for which the “Percent Effect” value is -69.21%.

Turning to `Cc1nc[nH]c1CN1CCN(C(=O)CN2CCCC2)[C@H]2CS(=O)(=O)C[C@H]21`, the “Percent Effect” value is -125.3%.

Consider `CC1(C)CN(C(CNS(C)(=O)=O)c2ccc(Cl)cc2)CCO1` (stereo unspecified), for which the “Percent Effect” value is reported as -25.75%.

As for `COc1ccc(Oc2ccc(C(F)(F)F)cn2)cc1CN1CCCC1`, the “Percent Effect” value is 49.66%.

As to `Cc1cc(CNC(=O)NCC(O)c2cccc(C(F)(F)F)c2)no1` (stereo unspecified), the “Percent Effect” value is -35.43%.

Turning to `O=C(NCc1cccnc1)C1=NN(c2ccccc2)C(=O)CN1`, the “Percent Effect” value was 39.33%.

For `Cc1ncc2c(n1)CN(Cc1nc3ccccc3o1)CC2`, the “Percent Effect” value is -59.98%.

In the case of `COc1cccc(CC(=O)N2CCCSCC2CN2CCCC2)c1` (stereo unspecified), the “Percent Effect” value came to 54.27%.

Regarding `O[C@H]1CC[C@@H](Cc2cc(-c3ccccc3)on2)O[C@@H]1CNCC1CC1`, the “Percent Effect” value is recorded as 37.66%.

`CN(C)CCNC(=O)c1cc2c(s1)CCN2S(C)(=O)=O`: the “Percent Effect” value is listed as -66.69%.

On to `Cc1cccc(-c2nc(N)nc3c2CN(C(=O)C2CCCC2)C3C)c1` (stereo unspecified), for which the “Percent Effect” value is 35.57%.

`Cc1cc(C)cc(CN2CCC3(CC2)CC(Nc2ncccn2)CO3)c1.O=C(O)C(F)(F)F` (stereo unspecified): the “Percent Effect” value is listed as 60.22%.

`Cc1ccc(C(=O)Nc2nnc(C(C)C)s2)c(-n2cnnn2)c1C`: the “Percent Effect” value is listed as -117.2%.

For `COCCN(Cc1cc(O)nc2ccccc12)C(=O)NC(C)C`, the “Percent Effect” value is on record as -37.53%.

As to `CN(C(=O)CN1CCCC1Cc1ccccc1)c1ccccc1` (stereo unspecified), the “Percent Effect” value is given as 20.57%.

Consider `CC(=O)NC(CC(=O)Nc1nc(C)c(C)s1)c1ccccc1` (stereo unspecified), for which the “Percent Effect” value is on record as -83.12%.

`CCc1n[nH]c(C2CN(C(=O)COCC(F)(F)F)CCO2)n1` (stereo unspecified): the “Percent Effect” value is listed as -109.1%.

Consider `CCN(Cc1ccco1)C(=O)C1=NN(c2ccccc2)C(=O)CN1`, for which the “Percent Effect” value was 59.42%.

Regarding `O=C(C1CC(=O)N(c2n[nH]c3cc(Br)ccc23)C1)N1CCOCC1` (stereo unspecified), the “Percent Effect” value is given as -162.5%.

For the compound `CN(CCn1cnc(-c2ccccc2)c1-c1ncc[nH]1)S(C)(=O)=O`, the “Percent Effect” value is given as -10.43%.

On to `CCN(CC1CCCN(CCc2cccc(OC)c2)C1)C(=O)CO` (stereo unspecified), for which the “Percent Effect” value was 28.13%.

In the case of `COc1cc(C(C)=O)ccc1OCCNCc1ccco1.Cl`, the “Percent Effect” value is reported as -1.065%.

In the case of `CN1CCCC(N(C)S(=O)(=O)c2cccc3ncccc23)C1` (stereo unspecified), the “Percent Effect” value is 28.23%.

For `CN1CCCc2c1nc1c(c2N)CCC1`, the “Percent Effect” value was determined as -51.79%.

Regarding `CN(Cc1nccn1CC(F)(F)F)C(=O)c1ccc(F)cc1F`, the “Percent Effect” value is listed as -38.32%.

For `CN(C)C(C)(C)CNC(=O)C(C)(C)c1ccccc1F`, the “Percent Effect” value is on record as 51.42%.

For the compound `O=C(NCCOc1ccc(Cl)cn1)NCCc1ccccn1`, the “Percent Effect” value is recorded as -11.42%.

`Cc1ccccc1CC1(C(=O)O)CCCN(c2ncnc3[nH]ccc23)C1` (stereo unspecified): the “Percent Effect” value is recorded as -4.529%.

In the case of `CCCC1CCCN(Cc2csc(-c3cnn(C)c3)n2)CC1` (stereo unspecified), the “Percent Effect” value was 52.75%.

`CN1CCCN(C(=O)NCCNc2cnccn2)CC1`: the “Percent Effect” value is reported as -4.347%.

Regarding `CCN1Cc2ccccc2N(C(=O)C2CCC2)CCC1=O`, the “Percent Effect” value is on record as -10.23%.

As for `O=C(O)C(F)(F)F.O=S(=O)(c1cccs1)N1Cc2nc(CN3CCCC3)oc2C1`, the “Percent Effect” value is given as -93.44%.
